An excerpt weighted towards active compounds, which were near 13% of everything screened.
HCV inhibitor: qHTS Assay for Inhibitors of Hepatitis C Virus (HCV). Huh7.5.1 HCVcc-Cre infection, luciferase reporter, 44 h. Potency, µM (highest dose often 41.8 µM), inactives show top-dose activity change, negative = inhibition, actives largely listed as inhibitors. 340,000 tested, 3.4% active. AID 651820, 2012; active means well fitted inhibition curve with a large enough effect; inconclusive means small, poorly fitted or top-dose-only effect, or another doubt; inactive means no such curve, though single readings can be large or run the other way; further: potency means the concentration at half of the fitted maximal effect; on the % scale 0 is the no-effect control and ±100 the full control effect
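Luciferase read-out (15 sec integration) after a 15 min room-temperature substrate step quantifies HCVcc-Cre infection. Cells, 1,000 per well, had compound added 4 h post-plating, then virus at ~0.5 moi, and were cultured 44 h.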
Shiga inhibitor: A qHTS for Small Molecule Inhibitors of Shiga Toxin. Vero cells, Shiga toxin protein synthesis inhibition reporter. inhibition, % at 38.7 µM. 290,000 tested, 9.2% active. AID 2315, 2010; in the data active means inhibition mostly above about 28%, no sharp cut-off; inactive means mostly below about 43%; further: 0% is about no effect
LASV entry inh: qHTS for Inhibitors of binding or entry into cells for Lassa Virus | Lassa virus pseudotype entry inhibition, cell reporter | Potency, µM (highest dose often 37.9 µM), without a hit: at the highest dose activity change, negative = inhibition, hits mostly inhibitors | 300,000 tested, 1.2% active | AID 540256, 2011; calls by dose curve; tested in HEK293 cells; further: potency means the concentration at half of the fitted maximal effect; on the % scale 0 is the no-effect control and ±100 the full control effect; nearly all actives have a fitted effect of over 50% in size
MARV entry inh: qHTS for inhibitors of binding or entry into cells for Marburg Virus. 300,000 tested, 1.8% active. AID 540276, 2011. Marburg virus pseudotyped entry inhibition, cell reporter. Potency, µM (series often up to 37.8 µM), inactives show at the highest dose activity change, negative = inhibition, most hits filed as inhibitors; calls by dose curve; tested in HEK293 cells; further: potency means the concentration at half of the fitted maximal effect; on the % scale 0 is the no-effect control and ±100 the full control effect
CHX counter: Cycloheximide Counterscreen for Small Molecule Inhibitors of Shiga Toxin; cell reporter, cycloheximide protein synthesis inhibition counterscreen; max response, %; 300,000 tested, 12% active; in the data active means max response mostly above about 13%, no sharp cut-off; inactive means mostly below about 14%; further: read at 38.3 µM for the half of the compounds with a filed dose; 0% is about no effect
FMDV antiviral: High Throughput Screening for Foot and Mouth Disease Virus Antivirals; FMDV antiviral cell-based qHTS; Potency, µM (series often up to 57.9 µM), inactives show at the top dose activity change, negative = inhibition, usual class: inhibitors; 410,000 tested, 1.2% active; AID 1159524, 2015; calls by dose curve; tested in HEK293T cells; further: read-out not given here; potency means the concentration at half of the fitted maximal effect; on the % scale 0 is the no-effect control and ±100 the full control effect; nearly all actives have a fitted effect of over 45% in size
Active calls of the source: *; i = inactive; ? = inconclusive; / = no result given; + = active, no number; ! = a repeat was not active; [ ] = remark or other dose.

SMILES | HCV inhibitor | Shiga inhibitor | LASV entry inh | MARV entry inh | CHX counter | FMDV antiviral
CCN(CC)c1ccc(NS(=O)(=O)c2ccc(-c3ccc(=O)[nH]n3)o2)c(C)c1 | -6% | -5 | / | / | 7 | -27%
COc1ccc(-c2ccc(=O)n(CC(=O)Nc3ccc(OC)c(OC)c3)n2)cc1 | / | / | -30%[46.1 µM] | / | / | -12%
Cc1sc2ncn(/N=C/c3ccco3)c(=O)c2c1C | 3% | 54* | ? | ? | 39* | 29%
COc1c(C(=O)NNC(=O)c2ccccc2)csc1Br | -25% | 48* | ? | -23% | 35* | 63%
COCc1nnc(NC(=O)c2ccc(OC)cc2OC)s1 | -21% | 104* | ? | ? | 47* | 8%
COC(=O)c1cccc(C(=O)N2CCCC(CNC(=O)c3ccccc3Cl)C2)c1 (stereo unspecified) | 18% | 33 | / | / | 23 | 0%
COc1cc(-c2cc(C(=O)O)c3cc4ccccc4cc3n2)cc(OC)c1OC | / | / | / | / | / | -3%
C/C(=N\NC(=O)c1ccc(O)cc1)c1ccc(N2CCOCC2)cc1 | 11% | 30 | -6% | 16%[46.1 µM] | 2 | 21%
CCN(C(=O)COC(=O)CSc1ccc([N+](=O)[O-])cc1)C1CCS(=O)(=O)C1 (stereo unspecified) | -10% | -31 | 4% | 5% | -2 | -13%
COc1cccc(C(=O)Nc2ccc(NC(C)=O)cn2)c1 | 3% | 65* | -6% | 22% | 31* | 45%
COc1cccc(C(=O)NCC2Cc3cccc(-c4nc(C)cnc4C)c3O2)c1OC (stereo unspecified) | / | / | / | / | / | -3%
CCOc1ccc2nc(NC(=O)C3CCCN(S(=O)(=O)c4cccs4)C3)sc2c1 (stereo unspecified) | 14µM* | 14 | ? | ? | 9 | ?
COc1cc(NC(=O)COc2cc(O)c3c(c2)OC(C)(C)CC3=O)cc(OC)c1 | 2.8µM* | 3 | / | / | 7 | -33%
Oc1ccc(C(=S)N2CCCCCC2)cc1 | 8% | -3 | -13% | 0% | -1 | 12%
C/C(=N\NC(=O)c1ccc(N/N=C(\C)c2ccc(O)cc2)cc1)c1ccc(O)cc1 | ? | 68* | / | / | 40* | -2%
Cc1cc(=O)[nH]c2n[nH]c(-c3ccccc3)c12 | -26% | 37 | ? | 15% | 15* | 3%
Cc1cc2ncn(C(=O)N3CCCCCC3)c2cc1C | 19% | + | 19% | 2% | 19* | 54%
CCOC(=O)Cc1[nH]nc2c1C(c1ccsc1)C(C#N)=C(N)O2 (stereo unspecified) | 9% | -3 | 24%[46.1 µM] | -15%[46.1 µM] | -3 | ?
CCS(=O)c1scc(-c2ccc(Cl)cc2)c1C#N (stereo unspecified) | -17% | 20 | / | / | 13 | -9%
O=C(NCCNC(=O)c1ccccn1)c1ccc(Cl)cc1 | 9% | 19 | 17% | -14%[46.1 µM] | -5 | -3%
Cc1ccc(C(=O)c2nccn2C)cc1C | 15% | 46 | 5%[46.1 µM] | ? | 42* | 31%
c1ccc(Cn2c(-c3ccccc3)c[n+]3c2SCCC3)cc1 | 2.5µM* | -11 | ? | ? | -1 | -13%
COc1ccc(N(C(=O)Cn2nnc3ccccc32)C2(C(=O)NC3CCCC3)CCCCC2)cc1 | 5.6µM* | -11 | -8% | ? | -4 | /
CCN(CC)S(=O)(=O)c1cccc(-c2nnc(SCC(=O)c3cc(C)n(C4CC4)c3C)o2)c1 | -12% | -8 | ? | ? | 2 | -12%
Cc1cc(C)cc(NC(=O)CCc2c(C)nc3c4cccnc4nn3c2C)c1 | / | / | -7%[46.1 µM] | 16%[46.1 µM] | / | -14%
SMILES | HCV inhibitor | Shiga inhibitor | LASV entry inh | MARV entry inh | CHX counter | FMDV antiviral
CCN(CC)S(=O)(=O)c1ccc2oc(Nc3ccccc3)nc2c1 | ? | 79* | 4%[46.1 µM] | ? | 30* | 49%
COCCn1c(C)cc(C(=O)CSc2n[nH]c(N)n2)c1C | 16% | -1 | 6% | 4% | 13* | 40%
O=C(COc1cccc(F)c1)N1c2ccccc2Sc2ccccc21 | 11% | -6 | 0% | ? | -2 | -17%
O=C(/C=C/c1ccccc1)NC(=S)NNC(=O)c1cnccn1 | ? | 20 | 7.9µM* | ? | 1 | 3%
CCc1ccc(C(=O)NNC(=O)C2CSC3(C)CCC(=O)N23)cc1 (stereo unspecified) | 9% | / | -20% | ? | / | -17%
Cc1ccc(CNC(=O)C(=O)NCC2OCCN2S(=O)(=O)c2ccc3c(c2)OCCO3)cc1 (stereo unspecified) | -8%[8.37 µM] | -14 | -28% | 3% | -3 | -3%
COC(=O)c1ccc(COc2cc(C)ccc2C)o1 | 15% | 91* | / | / | 46* | 59%
Cc1ccc(CC(=O)NCc2ccc(F)cc2)cc1 | 8% | 28 | -21% | ? | 11* | 9%
O=C(COC(=O)c1c(F)cccc1Cl)NC1CCCC1 | -9% | 110* | 23% | ? | 51* | 56%
Cc1ccc(C)c(-c2csc(Nc3ncccn3)n2)c1 | 3% | 12 | / | / | -1 | 9%
COc1ccccc1C1CN(Cc2cccc3c2OCO3)Cc2ccccc2O1 (stereo unspecified) | / | / | / | / | / | 4%
O=C(NCCCN1CCOCC1)c1onc(CSc2ccccc2)c1C(=O)NCCCN1CCOCC1 | 2% | / | / | / | / | -1%
CC1(C)Cc2c(cnn2-c2ccc(F)cc2)C(NC(=O)c2ccco2)C1 (stereo unspecified) | 2% | 22* | -1% | 0% | 13 | 15%
Cc1cccc(C)c1OCC(=O)N/N=C/c1cc2c(cc1[N+](=O)[O-])OCO2 | -23% | -10 | 0% | ? | -1 | /
CCCN(CCC)C(=O)Cn1c(SCc2cccc(C(F)(F)F)c2)nc2cccnc21 | / | / | -1%[46.1 µM] | / | / | -24%
O=C(Nc1ccc(N2CCCC2)c(Cl)c1)c1cccs1 | ? | 95* | ? | ? | 71* | -6%
O=c1cc(-c2cccc(Cl)c2)oc2cccc(O)c12 | 32%[8.37 µM] | 97 | / | / | 27*! | 34%
Cc1cc(/C=C2\SC(N)=NC2=O)c(C)n1-c1ccccc1 | -6% | 45 | ? | ? | 36* | 13%
O=C(NNC(=S)Nc1ccc(Cl)cc1)c1cccs1 | 23% | 100* | -11% | 7% | 38* | 115%
CS(=O)c1ccccc1COC(=O)Nc1ccccc1 (stereo unspecified) | -5% | 8 | 1% | 4%[46.1 µM] | -2 | -8%
Cc1ccc(/C(O)=C2/C(=O)C(=O)N(CCN3CCOCC3)C2c2ccccn2)cc1 (stereo unspecified) | -6% | 105* | 0% | -1% | 34* | 6%
CCN(CC)S(=O)(=O)c1ccc2oc(C(=O)Nc3cc(C)ccc3OC)c(C)c2c1 | / | / | 22%[46.1 µM] | / | / | -24%

Source: PubChem (National Center for Advancing Translational Sciences (NCATS))
